Results as given in PubChem BioAssay (NCI).
The panel holds about 83,000 compounds, 20% with a hit somewhere; the sample as a whole holds those more often.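 Cell lines were cultured in 96-well plates, exposed to a single compound concentration, and assessed for percent growth 48 hours later.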 Activity calls are given as the source filed them. Rule for the calls: active = growth percent below 10; inactive = the rest.

How the values were obtained:
Experiment in all cases: NCI-60 one-dose screen, 48 h (100 = growth as untreated, 0 = no growth, -100 = all killed)
Conditions in all cases: 10 µM unless noted
[1] = system: NCI-H226 lung
[2] = system: NCI-H322M lung
[3] = system: HOP-62 NSCLC
[4] = system: NCI-H460 lung
[5] = system: HOP-92 NSCLC
[6] = system: NCI-H522 lung
[7] = system: A549/ATCC NSCLC
[8] = system: 786-0 renal
[9] = system: COLO 205 colon
[10] = system: DU-145 prostate

SMILES | growth [1] | growth [2] | growth [3] | growth [4] | growth [5] | growth [6] | growth [7] | growth [8] | growth [9] | growth [10]
O=C(CN1C(=O)/C(=C/c2ccccc2)SC1=S)N1CCOCC1 | 105% (inactive) | 91.9% (inactive) | 97% (inactive) | 105% (inactive) | 102% (inactive) | 68.2% (inactive) | 97.4% (inactive) | 92.3% (inactive) | 116% (inactive) | 103% (inactive)
COc1cc2nc(-c3ccc(C)cc3)cc(OCCCNCC3CCCO3)c2cc1OC (stereo not given) | 89.4% (inactive) | 70.4% (inactive) | 75.2% (inactive) | 38% (inactive) | 47% (inactive) | 59.1% (inactive) | 61.6% (inactive) | 73.5% (inactive) | 45.4% (inactive) | 60% (inactive)
CCC/C=C/C=C/C(=O)N[C@@H](Cc1cc(F)cc(F)c1)C(=O)N[C@@H]1C(=O)N2CCC[C@H]2C(=O)N2CCCC[C@H]2C(=O)N[C@@H](C)C(=O)N2C[C@H](C)C[C@H]2C(=O)O[C@H]1C | 19.9% (inactive) | 36.5% (inactive) | 31.6% (inactive) | 11.9% (inactive) | 23% (inactive) | 17.9% (inactive) | 31.8% (inactive) | 37.8% (inactive) | -54.1% (active) | 22.6% (inactive)
Cn1ccnc1C(=O)/C=C/c1ccc(NC(=O)Nc2ccccc2)cc1 | 35.9% (inactive) | 28.8% (inactive) | 16.1% (inactive) | -56.7% (active) | 57.4% (inactive) | 11.9% (inactive) | 6.79% (active) | 5.89% (active) | 11.1% (inactive) | 4.23% (active)
COc1ccc(C(=O)/C=C/c2ccc(OCc3ccc(C)cc3)c(OC)c2)cc1OC | 59.2% (inactive) | 70.4% (inactive) | 101% (inactive) | 60.1% (inactive) | 60.6% (inactive) | 72.3% (inactive) | 63.3% (inactive) | 83.7% (inactive) | 95.3% (inactive) | 70.3% (inactive)
O=C(N/N=C/c1ccc[nH]1)c1[nH]c2ccc(Br)cc2c1-c1ccccc1 | 35.9% (inactive) | 32.4% (inactive) | 22.2% (inactive) | 2.17% (active) | 15.5% (inactive) | -20.2% (active) | 17.6% (inactive) | 13.7% (inactive) | 6.05% (active) | 20.6% (inactive)
O=C1/C(=C/C2=Cc3ccccc3OC2)SC(=S)N1c1ccc(F)cc1 | 103% (inactive) | 97.2% (inactive) | 101% (inactive) | 105% (inactive) | 99.2% (inactive) | 90.4% (inactive) | 101% (inactive) | 96.3% (inactive) | 107% (inactive) | 104% (inactive)
CS(=O)(=O)c1ccc(-c2nc3ccccn3c2/C=N/Nc2nc(-c3ccc(Br)cc3)cs2)cc1 | 108% (inactive) | 111% (inactive) | 121% (inactive) | 104% (inactive) | 116% (inactive) | 99.8% (inactive) | 109% (inactive) | 84.8% (inactive) | 116% (inactive) | 109% (inactive)
Cc1c(NC(=O)CSc2nc3sc4c(c3c(=O)n2-c2ccc(Cl)cc2)CCCC4)c(=O)n(-c2ccccc2)n1C | 108% (inactive) | 94.9% (inactive) | 99.3% (inactive) | 96.8% (inactive) | 96.3% (inactive) | 96.8% (inactive) | 81.2% (inactive) | 102% (inactive) | 106% (inactive) | 89.4% (inactive)
Cn1cc(-c2cc(N)n3nc(-c4cn(C)c5ccc(Cl)cc45)cc3n2)c2cc(Cl)ccc21 | 111% (inactive) | 85.7% (inactive) | 102% (inactive) | 71.4% (inactive) | 95.3% (inactive) | 100% (inactive) | 87.9% (inactive) | 99.4% (inactive) | 119% (inactive) | 71.4% (inactive)
Cc1cc(C(NC(=O)CCCCCNc2cccc3c2C(=O)N(C2CCC(=O)NC2=O)C3=O)c2cccnc2)c(O)c2ncccc12 (stereo not given) | 14.2% (inactive) | 3.62% (active) | 10.2% (inactive) | 13.6% (inactive) | -3.51% (active) | 23.4% (inactive) | 28% (inactive) | 9.13% (active) | 2.37% (active) | 34.8% (inactive)
O=C(Nc1nc2ccc(O)cc2s1)c1cccc(C(F)(F)F)c1 | 84.2% (inactive) | 84.3% (inactive) | 88.6% (inactive) | 56.7% (inactive) | 69% (inactive) | 35.6% (inactive) | 57% (inactive) | 77.1% (inactive) | 107% (inactive) | 65.9% (inactive)
COc1ccc(C(=O)/C=C/c2ccc(Oc3nc(NCCO)nc(N4CCOCC4)n3)c(OC)c2)cc1 | 92.9% (inactive) | 96.6% (inactive) | 106% (inactive) | 79.8% (inactive) | 104% (inactive) | 66.4% (inactive) | 103% (inactive) | 100% (inactive) | 114% (inactive) | 95% (inactive)
